# Measured values reported in paper PMC4552634, “A New Set of Chemical Starting Points with Plasmodium falciparum Transmission-Blocking Potential for Antimalarial Drug Discovery” (PLoS ONE, 2015).
# In all, about 13,000 compounds went through this assay and about 3,200 (25%) showed an effect of 50% or more. This is one part of the list.
# Tested on: P. falciparum stage V gametocytes
# Set-up: BacTiter-Glo ATP luminescence viability of purified stage V gametocytes in 384-well plates, per cent inhibition versus DMSO
# Conditions: 48 h, 5 µM; inhibitor
row,SMILES,% Inhibition [%]
1,COc1ccc(COc2cc(NCCCN)nc3ccccc23)cc1 [TCMDC-139286],99.04
2,Cc1ccc(O)c(C(=O)c2cnc3c(c2)c(-c2ccc(F)cc2)c(C#N)c(=O)n3C)c1 [TCMDC-124507],19.5
3,COc1ccc(Nc2nccc(NCCNC(=O)Nc3ccccc3F)n2)cc1 [TCMDC-133645],-48.4
4,Cc1cc(N[C@@H](CC(C)C)C(=O)NCCc2ccccc2)nc(Nc2ccccc2)n1 [TCMDC-134742],-5.247
5,CC(C)Nc1nc(NCCc2cnc[nH]2)nc(NCc2ccc(Cl)c(Cl)c2)n1 [TCMDC-139747],6.944
6,CCOc1cc(N)c2nc3ccc([N+](=O)[O-])cc3cc2c1 [TCMDC-138134],64.78
7,O=C(Nc1ccc(-c2ccc(-c3nc4cc(C(F)(F)F)ccc4[nH]3)s2)cc1)c1c[nH]cn1 [TCMDC-136933],1.444
8,COc1cccc(C=CC(=O)NC2CCC(CN3CCC(c4c[nH]c5ccccc45)CC3)CC2)c1OC (stereo not drawn) [TCMDC-139902],78.88
9,CNCCNCc1ccc(-c2ccc(-c3nc4c(C)cccc4[nH]3)s2)cc1 [TCMDC-132828],96.61
10,CCCCCn1c(Sc2ccc(C#N)c([N+](=O)[O-])c2)nnc1-c1ccc(Cl)cc1 [TCMDC-135598],19.94
11,Cc1cccc2nc(-c3ccc(-c4cccc(CN5CCC(C(N)=O)CC5)c4)s3)[nH]c12.O=C(O)C(F)(F)F [TCMDC-132690],-2.69
12,O=c1c(Br)c(C(F)(F)F)[nH]c2ccc(Oc3ccccc3)cc12 [TCMDC-135798],-15.2
13,c1ccc2c(c1)ncc1c3ccccc3[nH]c21 [TCMDC-131258],-7.104
14,COc1ccc(CNCc2ccc(F)cc2)cc1-c1cccc(S(=O)(=O)NCCN2CCCC2)c1 [TCMDC-132223],101.2
15,Cc1cc(CN2CCCC(OC(c3ccc(F)cc3)c3ccc(F)cc3)C2)ccc1O (stereo not drawn) [TCMDC-136168],43.13
16,N=C(N)c1ccc(NN=Cc2ccc(Oc3ccc(C(=N)N)cc3)cc2)cc1 [TCMDC-137493],43.38
17,CC(C)CNCc1cccc(-c2ccc(CNc3ccc4ncccc4c3)cc2)c1 [TCMDC-140722],48.08
18,Cc1ccc(CNC(=O)c2cnc(N3CCN(c4ccncc4)CC3)c(Cl)c2)cc1 [TCMDC-134626],3.173
19,CC1CCN(CC[C@H]2CCCN2S(=O)(=O)c2cccc(NC(=O)Nc3ccc(C(F)(F)F)cc3)c2)CC1 [TCMDC-141021],-52.23
20,COc1cc(NC(=O)Nc2ccc(Br)cc2C(=O)Nc2ccc(Br)cc2)cc(OC)c1OC [TCMDC-139733],85.99
21,O=C(NCC1CCC(C(=O)NC2CCCc3ccccc32)CC1)c1ccc(O)c(-c2cccc([N+](=O)[O-])c2)c1 (stereo not drawn) [TCMDC-140882],10.62
22,O=C(NCc1ccco1)c1ccc(CN2CCN(C(c3ccccc3)c3ccccc3)CC2)cc1 [TCMDC-140763],-11.73

row,SMILES,% Inhibition [%]
1,O=C(NCC1CCC(CNCCCc2ccccc2)CC1)c1cc(Cl)cc(Cl)c1 (stereo not drawn) [TCMDC-140679],-14.35
2,O=S(=O)(NCCN1CCCC1)c1ccc(-c2ccc(CNC3Cc4ccccc4C3)cc2)cc1F [TCMDC-132237],105.2
3,CCCCCN1CCCC1CNS(=O)(=O)c1ccc(C(=O)Nc2ccc(C(F)(F)F)cc2)cc1 (centres unmarked) [TCMDC-133682],-15.48
4,NC1=NC(CCc2ccccc2)N(c2ccc(Cl)cc2)C(N)=N1 (centres unmarked) [TCMDC-131290],6.603
5,CN1Cc2cc(NC(=O)/C=C/c3ccccc3Cl)ccc2C(C)(C)C1 [TCMDC-139315],78.19
6,CN1CCN(CC2(Nc3nccc(NCCc4cn(C)c5ccccc45)n3)CCCCC2)CC1 [TCMDC-135122],114.3
7,CC(Cc1ccc(NC(=O)c2ccc(CC(C)NCc3ccc(Cl)c(Cl)c3)cc2)cc1)NCCc1cccc(Cl)c1 (centres unmarked) [TCMDC-139806],8.931
8,O=S1(=O)C=C(c2ccccc2)CC1 [TCMDC-125863],-1.513
9,CCNc1cc(C(=O)N[C@@H](Cc2ccccc2)[C@H](O)CNCC(C)C)cc(N2CCCC2=O)c1 [TCMDC-138888],11.22
10,CCCCCCN1CCC(NCc2cccc(C#N)c2)CC1 [TCMDC-141670],-17.05
11,CN1CCN(C(C(=O)NCc2cc(Cl)cc(Cl)c2)c2ccc(Nc3cccc(C(F)(F)F)c3)cc2)CC1 (stereo not drawn) [TCMDC-134698],-89.62
12,CC(CCc1ccccc1)NCC(O)c1cccc([N+](=O)[O-])c1 (stereo not drawn) [TCMDC-125728],-0.1444
13,CCn1c(-c2nonc2N)nc2c(C#CC(C)(C)O)ncc(OCCNCCc3ccc(OC)cc3)c21 [TCMDC-136364],100.7
14,O=C(NC1CCC(CN2CCC(c3c[nH]c4ccccc34)CC2)CC1)c1cc(-c2ccccc2Cl)n(-c2cccc(Cl)c2)n1 (stereo not drawn) [TCMDC-140354],-13.83
15,Cc1cc(NC(=O)Nc2ccc3sccc3c2)c2ccccc2n1 [TCMDC-138970],36.17
16,Cc1ccc(O)cc1Nc1ccnc2cc(-c3csc(CN4CCN(C)CC4)n3)ccc12 [TCMDC-138459],29.46
17,CC(C)NCc1ccc(-c2ccc(CN3CCCC(c4ccccc4)C3)cc2)c(C(=O)NCC2CCCCC2)c1 (centres unmarked) [TCMDC-134699],33.35
18,CCOc1cc2c(cc1S(=O)(=O)c1ccc(COc3ccc(C(F)(F)F)cc3)cc1)CCN(C)CC2 [TCMDC-134264],39.44
19,Cc1nn(-c2cccc(C(F)(F)F)c2)c2sc(C(=O)NC3CCN(C(C)C)CC3)cc12 [TCMDC-125005],65.55
20,CCCCCCn1c(Sc2ccc(C#N)c([N+](=O)[O-])c2)nnc1-c1cc(OC)cc(OC)c1 [TCMDC-135589],37.66
21,CC(=O)C1(c2ccccc2)CCN(CCC2(c3ccc(Cl)c(Cl)c3)CN(C(=O)c3cccc(Cl)c3)CCO2)CC1 (centres unmarked) [TCMDC-135347],-30.91
22,COC(=O)Cn1c(C2CCN(CC3CCC(NC(=O)/C=C/c4ccc(Cl)c(Cl)c4)CC3)CC2)nc2ccccc21 (stereo not drawn) [TCMDC-140297],-20.25
